Data on two molecules can be found in PubChem BioAssay AID2284064 (EPA ToxCast).

Calls of active or inactive are those of the source. The calls were made as follows: active = hit-call score of the fitted dose curve at least 0.9, where 1 is the maximum; inactive = score below 0.9.

In this test the target is human CDK2/CyclinA CMGC Kinase, CDK2 (gene 1017) (UniProt P24941). Nature of the test: ERF_FR_ENZ_hCDK2: Eurofins (ERF) Enzymatic Radiometric [Km ATP] KinaseProfiler LeadHunter Assay for human CDK2/CyclinA CMGC Kinase. As to the method:
ERF_FR_ENZ_hCDK2 is a biochemical, single-readout assay that uses extracted gene-proteins in a cell-free assay. Measurements were taken 0.5 hour after chemical dosing in a 96-well plate. See CDK2 /CyclinA Human CMGC Kinase Enzymatic LANCE Assay [Km ATP], Cerep.ERF_FR_ENZ_hCDK2 is an assay component calculated from the ERF_FR_ENZ_hCDK2 assay. It is designed to measure enzyme activity using a type of enzyme reporter as detected by fluorescence intensity with LANCE technology.Data from the assay component ERF_FR_ENZ_hCDK2 was analyzed at the assay endpoint, ERF_FR_ENZ_hCDK2, in the positive analysis fitting direction relative to DMSO as the negative control and baseline of activity. Using a type of enzyme reporter, loss-of-signal activity can be used to understand changes in enzymatic activity as they relate to gene CDK2. To generalize the intended target to other relatable targets, this assay endpoint is annotated to the kinase intended target family, where the subfamily is serine/threonine kinase.
CDK2/cyclinA (h) is incubated with 8 mM MOPS pH 7.0, 0.2 mM EDTA, 0.1 mg/mL histone H1, 10 mM MgAcetate and [gamma-33P]-ATP (specific activity and concentration as required). The reaction is initiated by the addition of the Mg/ATP mix. After incubation for 40 minutes at room temperature, the reaction is stopped by the addition of phosphoric acid to a concentration of 0.5%. […]
On to `O=C(/C=C/c1ccc(O)cc1)CC(=O)/C=C/c1ccc(O)cc1`, for which the outcome was inactive.

On to `COc1cc(CCC(=O)CC(=O)CCc2ccc(O)c(OC)c2)ccc1O`, for which the call was inactive.
